Reference: PubChem BioAssay (Tox21)
Unmarked numbers belong to inactive results. Records with an inconclusive call do not appear. A call without a number means that no potency is given here. Active and inactive are the calls of the source. Unless noted, calls come from the whole dose curve; as a rule, active = well fitted curve in the direction sought with a large enough effect in the repeat runs; inconclusive = weak or mixed curves; inactive = no such curve, though single readings can be large; an effect the other way counts as inactive or inconclusive.

Experiments:
[1] = qHTS assay to identify small molecule agonists of the hypoxia (HIF-1) signaling pathway (AID 1224846; active = well fitted activation curve with a large enough effect in the signal ratio in the repeat runs, not every such curve was filed as active; the % refers to the signal ratio)
Method in brief: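 In ME-180 cells bearing an HRE-bla construct, 17 h treatment with DMSO-dissolved compounds at 37C was followed by CCF4-AM loading to quantify reporter induction.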

[2] = qHTS assay to identify small molecule agonists of H2AX - cell viability counter screen (AID 1224847; calls by dose curve; note: nearly all actives have a fitted effect of over 30% in size; note: potency is the fitted concentration of half-maximal effect)
Method in brief: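 Quantitative HTS viability measurement: CHO-K1 wild-type cells in serum (10% FBS) medium, short 3 hr drug exposure at 37C with 0.76% DMSO, CellTiter-Glo luminescent detection.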

[3] = qHTS RealTime-Glo MT Cell Viability Assay in HepG2 cells - 24 hour (AID 1224867); note: nearly all actives have a fitted effect of over 50% in size; note: potency is the fitted concentration of half-maximal effect
Method in brief: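 Cell number in HepG2 cultures estimated from NanoLuc luminescence generated by metabolic reduction of a prosubstrate by living cells. The homogeneous, nonlytic format allowed repeated reads at 0, 8, 16, 24, 32 and 40 h of compound exposure.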

[4] = qHTS RealTime-Glo MT Cell Viability Assay in HEK293 cells - 32 hour (AID 1224868); note: nearly all actives have a fitted effect of over 50% in size; note: potency is the fitted concentration of half-maximal effect
Method in brief: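 Homogeneous bioluminescent viability format in HEK293 cells (600 cells/well). Following 5 h at 37 C/5% CO2, 23 nL compound was pintooled; the signal was measured repeatedly during 40 h incubation.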

[5] = A CellTox Green Cytotoxicity Assay to monitor cytotoxicity in HEK293 cells - 0 hour (AID 1224869); note: nearly all actives have a fitted effect of over 50% in size
Method in brief: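 Homogeneous no-lysis format: HEK293 cell suspension mixed with CellTox Green reagent, seeded, incubated 5 h at 37 C/5% CO2, then dosed by pintool with compound in DMSO.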

[6] = qHTS assay to identify small molecule agonists of the hypoxia (HIF-1) signaling pathway - cell viability counter screen (AID 1224844; calls by dose curve; note: nearly all actives have a fitted effect of over 50% in size)
Method in brief: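 Same wells as the HIF-1 reporter screen; ME-180 cells carrying HRE-bla, 17 hr treatment at 37C; CellTiter-Glo luminescence read after 30 min at room temperature.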

[7] = qHTS assay to identify small molecule antagonists of the estrogen related receptor (ERR) signaling pathway from Tox21 library (AID 1224848); note: nearly all actives have a fitted effect of over 50% in size; note: potency is the fitted concentration of half-maximal effect
Method in brief: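 First, 2,000 ERR cells per well were plated and held 6 h at 37 C/5% CO2. Next, compounds in DMSO were pinned in and left 18 h at 37 C. Finally, ONE-Glo was added and luminescence read after 30 min at room temperature.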

[8] = qHTS assay to identify small molecule agonists of the estrogen related receptor (ERR) signaling pathway from Tox21 library (AID 1224849; calls by dose curve; note: nearly all actives have a fitted effect of over 15% in size); conditions: ERR reporter cell line, ONE-Glo luciferase, 18 h; at 92.4 µM (top of the series) unless noted
Method in brief: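 Reporter cells (ERR, NTP source) treated with Tox21 10K compounds 18 h, 37 C. Readout: ONE-Glo luminescence, 30 min RT.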

[9] = qHTS assay to identify small molecule agonists of H2AX (AID 1224845; active = well fitted activation curve with a large enough effect in the signal ratio in the repeat runs, not every such curve was filed as active; the % refers to the signal ratio)
Method in brief: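 Wild-type CHO-K1 cells plated overnight, then exposed 3 hr at 37C to compounds at 15 concentrations (0.76% DMSO). Lysed, then HTRF anti-pH2AX(S139)-cryptate/anti-H2AX-d2 detection after 24 hr at room temperature; emissions 665 and 620 nm.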

Row | Compound | outcome [1] | Potency [2] | Potency [3] | Potency [4] | Potency [5] | Potency [6] | Potency [7] | activity change, positive = activation [8] | Potency [9]
1 | C=CC(=O)[O-].C=CC(=O)[O-].[Zn+2] | inactive | inactive | inactive | inactive | inactive | – | – | – | –
2 | COc1ccccc1N1CCN(CCCCNC(=O)c2ccc(-c3ccc(C(C)=O)cc3)cc2)CC1 | inactive | inactive | inactive | 1.51 µM (active) | inactive | inactive | – | – | –
3 | CC(=O)N/N=C/c1ccc([N+](=O)[O-])o1 | inactive | – | inactive | inactive | inactive | – | inactive | -10.2% [at 42.5 µM] | –
4 | CC1=C(Br)C(=O)C(Br)=C/C1=C(/c1ccccc1S(=O)(=O)O)c1cc(Br)c(O)c(Br)c1C | inactive | 21.7 µM (active) | inactive | inactive | inactive | – | – | -55.4% [at 42.5 µM] | –
5 | Cc1ccc(OC(=O)c2ccccc2O)cc1 | inactive | – | inactive | inactive | inactive | inactive | inactive | 2.99% | –
6 | O=C(OCC(O)CO)c1ccccc1Nc1ccnc2cc(Cl)ccc12 (stereo not given) | – | – | inactive | 8.49 µM (active) | inactive | inactive | 26.6 µM (active) | -40.1% [at 42.5 µM] | –
7 | CC(=O)c1ccc([N+](=O)[O-])cc1 | inactive | inactive | inactive | inactive | inactive | – | inactive | 1.22% | inactive
8 | CN1C(=O)N(c2ccccc2Br)Cc2cnc(Nc3ccc4c(c3)OCC(CO)O4)nc21 (stereo not given) | – | 31.8 µM (active) | – | 6.16 µM (active) | inactive | inactive | 8.63 µM (active) | -69.6% | –
9 | CN1CCCC(CC2c3ccccc3Sc3ccccc32)C1 (stereo not given) | – | – | 23.9 µM (active) | 23.9 µM (active) | inactive | – | – | -39.8% [at 42.5 µM] | –
10 | Cc1cc(O)ccc1O | – | 51 µM (active) | inactive | – | inactive | – | – | -73.6% (active) | –
11 | CCCC(C(=O)OCCN(CC)CC)(c1ccccc1)c1ccccc1 | – | – | – | 21.3 µM (active) | inactive | – | 29.8 µM (active) | -35.3% [at 42.5 µM] | –
12 | CCCCN(CCCC)C(C(N)=O)c1ccc(OC)cc1 (stereo not given) | inactive | inactive | inactive | – | inactive | inactive | – | – | –
13 | Nc1nc2ccc([N+](=O)[O-])cc2s1 | – | inactive | inactive | – | inactive | – | – | – | –
